The values that follow come from PubChem BioAssay AID2384 (Southern Research Specialized Biocontainment Screening …, 2010).

Among all 2,300 compounds or so, about 1,100 (48%) were called active. How the calls were made is not given here. So high a share suggests a set chosen from earlier hits. The list shows a part of the results. Measured potencies and affinities stand elsewhere.

A short description of the test: S. typhi counter-screen signal inhibition – fluorescence, 4 h, counter-screen for PhoP regulon inhibitor project, dose response (AID 2384). Particulars: S. typhi GFP reporter counter-screen; series mostly up to 150 µM. For orientation: Counterscreens check selectivity or assay interference.
For `CCCNC(=O)COc1ncnc2sc(C)c(C)c12`, the inhibition (as a rule, how much of the control response was suppressed) was “inactive”.
Consider `COc1ccc(-n2cnc3c(sc4nc(N5CCOCC5)c5c(c43)CCCC5)c2=O)cc1`, for which the inhibition entry is “inactive”.
For the compound `Cc1cc(=O)oc2c(CN(C)Cc3ccccc3)c(O)ccc12`, the inhibition result is “inactive”.
As for `CC(C)(C)NC(=O)c1ccc2c3c(cccc13)CC2`, the inhibition result is “inactive”.
As to `Cc1ccc(C(=O)N2C(=S)C(c3ccc(F)cc3)=NC23CCN(C)CC3)cc1`, the inhibition result was “inactive”.
In the case of `COC(=O)c1ccc(C)c(NC(=O)CN2C(=O)c3ccccc3S2(=O)=O)c1`, the inhibition result is “inactive”.
In the case of `CC(C)(C)Nc1nc(-c2ccccn2)nc2ccccc12`, the inhibition entry is “inactive”.
With `COC(=O)c1ccccc1NC(=O)CSc1ncn[nH]1`, the inhibition result is “inactive”.
`O=C1Nc2ccccc2C1=Nc1ccc(S(=O)(=O)Nc2nccs2)cc1`: the inhibition entry is “inactive”.
For the compound `CCc1nc(C)ccc1OCC(=O)NCCCN(C)C`, the inhibition entry was “inactive”.
For `Cc1ccc(-c2nc(C(=O)NCCCN(C)C)cc3c2[nH]c2ccccc23)cc1` the value was “inactive”.
For `Oc1ccc(C=Nc2ccc3ncccc3c2)c(O)c1` the value was “inactive”.
On to `Cc1ccc(C2CC(=O)NC(SCCC(C)C)=C2C#N)cc1` (stereo not given), for which the inhibition entry was “inactive”.
As for `C=CCN1C(=O)C(O)(CC(=O)c2c(C)n[nH]c2C)c2cc(Br)ccc21` (stereo not given), the inhibition result was “inactive”.
Consider `Cc1cc[n+](CC(=O)c2ccc(NC(=O)c3ccccc3)cc2)cc1`, for which the inhibition entry is “inactive”.
Regarding `CCc1ccc2c(c1)CCCN2C(=O)c1ccccc1C(=O)O`, the inhibition result is “inactive”.
For the compound `COc1ccc2c(c1)cc1n2CCN=C1N`, the inhibition entry was “inactive”.
Then `COc1c(N2CCN(C(=S)NCc3ccccc3)C(C)C2)c(F)cc2c(=O)c(C(=O)O)cn(C3CC3)c12` (stereo not given), with “inactive”; and `CCCC(=O)c1c(NC)cc(C)oc1=O`, with “inactive”; and `Cc1c(-c2ccccc2)[n+](=O)c2c(n1[O-])CCCC2`, with “inactive”.
Then `O=C(Nc1ccc(F)cc1)C1CCC(CNc2c(N3CCCCC3)c(=O)c2=O)CC1` (stereo not given), with “inactive”; and `Nc1nc(N2CCN(c3ccccn3)CC2)nc2ccccc12`, with “inactive”.
In the case of `Cc1ccc(Cn2c(=N)c(C(=O)NCCN3CCOCC3)cc3c(=O)n4ccccc4nc32)cc1`, the inhibition entry is “inactive”.
Then `CCOc1ccccc1NC(=O)CSc1nc(N)c(C#N)cc1C#N`, with “inactive”; and `CN1CCc2nc(SCC(=O)Nc3cccc(F)c3)c(C#N)c(-c3cccs3)c2C1`, with “inactive”; and `COCCn1c(SCC(=O)Nc2nnc(C)s2)nnc1-c1c[nH]c2ccccc12`, with “inactive”.
For the compound `N#CCCn1ncc2ccccc21`, the inhibition entry is “inactive”.
As to `C=CCOC(=O)C1=C(C)NC2(O)c3ccccc3C(=O)C12O` (stereo not given), the inhibition entry is “inactive”.
`COC(=O)c1ccc(Cn2cnc3ccccc3c2=O)cc1`: the inhibition result is “inactive”.
As for `N#C/C(=C\c1ccc[nH]1)C(=O)NC1CC1`, the inhibition result is “inactive”.
With `O=c1c2ccccc2nc2n1CCc1c-2[nH]c2ccccc12`, the inhibition entry was “inactive”.
Turning to `CC1(C)Oc2ccc3ccc(=O)oc3c2/C(=C/NCCN/C=C2\C(=O)C(C)(C)Oc3ccc4ccc(=O)oc4c32)C1=O`, the inhibition result was “inactive”.
With `Cn1nnnc1SCC(=O)Nc1ccccc1-c1ccccc1`, the inhibition entry was “inactive”.
For `CC1CCN(C(=O)CSc2nnc(Cc3cc(=O)[nH]c(=O)[nH]3)n2-c2ccc(Cl)cc2)CC1` the value was “inactive”.
As for `CCOC(=O)N1CCC(=NNc2ccnc3cc(Cl)ccc23)CC1`, the inhibition entry was “inactive”.
For the compound `Cn1c(CCN2CCN(c3ccccn3)CC2)nc2cc(NC(=O)COc3ccccc3)ccc21`, the inhibition result was “inactive”.
Then `O=C(c1ccc2c(c1)[nH]c(=S)n1c3ccccc3nc21)N1CCN(c2cccc(Cl)c2)CC1`, with “inactive”; and `C(=N\Nc1nc2ccccc2[nH]1)/c1ccc2ncccc2c1`, with “inactive”.
For `Cn1cnnc1SCC(=O)Nc1ccc2nc(SCc3ccccc3)sc2c1` the value was “inactive”; for `COC(=O)CC1C(=O)NCCN1C(=O)CSc1nc2ccc([N+](=O)[O-])cc2s1` (stereo not given), “inactive”; for `O=C(CSc1ccccn1)N/N=C/c1c[nH]c2ccccc12`, “inactive”.
In the case of `CCN1C(=O)N/C(=C/c2cc(C)n(Cc3ccccc3)c2C)C1=O`, the inhibition result was “inactive”.
Regarding `CC(=O)Nc1ccc(NC(=O)CSc2ccc(-c3ccco3)nn2)cc1`, the inhibition entry was “inactive”.
On to `Cc1cccc(OCC(=O)Nc2nonc2NC(=O)COc2cccc(C)c2)c1`, for which the inhibition entry is “inactive”.
Consider `O=C(c1cc2c(s1)-c1ccccc1S(=O)(=O)C2)N1CCN(Cc2ccccc2)CC1`, for which the inhibition entry was “inactive”.
For the compound `CN1CCN(c2ccccc2NC(=O)c2sc3ccccc3c2Cl)CC1`, the inhibition result is “inactive”.
For `Cc1cc(C=O)c(O)cc1O`, the inhibition entry is “inactive”.
For the compound `O=C(NCc1ccccc1)c1ccc(CNc2c(N3CCCC3)c(=O)c2=O)cc1`, the inhibition result is “inactive”.
As for `COc1ccc(NC(=O)Cn2c(=O)oc3cc(S(=O)(=O)N4CCCC4)ccc32)c(OC)c1`, the inhibition entry was “inactive”.
With `NC1=NC2(CCCCC2)n2c(nc3ccccc32)N1`, the inhibition result was “inactive”.
As for `NC1=NC(c2cccc(O)c2)n2c(nc3ccccc32)N1` (stereo not given), the inhibition entry was “inactive”.
For `CCOC(=O)c1cnn2c1[nH]c(=O)c1ccccc12` the value was “inactive”; for `NC(=O)c1cc(S(=O)(=O)Nc2cccc(F)c2)co1`, “inactive”; for `COC(=O)c1cc2nc(-c3ccccc3)cc(C)n2n1`, “inactive”.
Consider `CNc1ccc(SC#N)cc1`, for which the inhibition result was “inactive”.
Turning to `CCOC(=O)Cc1nn(C)c(=O)c2ccccc12`, the inhibition entry is “inactive”.
For `O=S1(=O)CC=C(CSc2nc3ccccc3[nH]2)C1` the value was “inactive”.
Then `CC(=O)N1CSCC1C(=O)N1CCN(c2ccc(N3CCOCC3)nn2)CC1` (stereo not given), with “inactive”.
Regarding `CCOC(=O)C(NC(C)=O)(Nc1cccc(F)c1)C(F)(F)F` (stereo not given), the inhibition entry is “inactive”.
As to `O=C(NC1(C(F)(F)F)C(=O)Nc2c1c(=O)[nH]c(=O)n2-c1ccccc1)c1ccncc1` (stereo not given), the inhibition result was “inactive”.
As to `C=CCn1c(C)c(C(C)=O)c(N2CCCC2)nc1=S`, the inhibition entry is “inactive”.
For `NC(=O)CN1N=C(c2cc(Cl)sc2Cl)CSC1=O` the value was “inactive”; for `COCCN1CC(=O)N2C(c3cccc(OC)c3)c3[nH]c4ccccc4c3C[C@H]2C1=O` (stereo not given in full), “inactive”; for `N=c1c(C(=O)NCC2CCCO2)cc2c(=O)n3ccccc3nc2n1Cc1ccc(Cl)cc1` (stereo not given), “inactive”.
As for `COc1ccc(C)cc1NC(=O)C1CCN(S(=O)(=O)c2c(C)noc2C)CC1`, the inhibition result is “inactive”.
For the compound `CCOc1ccccc1-c1cc(-c2ccccc2)nc2c1c(=O)n(C)c(=O)n2C`, the inhibition result was “inactive”.
With `COc1cccc(C(c2c(C)[nH]n(-c3ccccc3)c2=O)c2c(C)[nH]n(-c3ccccc3)c2=O)c1O`, the inhibition result is “inactive”.
`O=C(NCc1ccco1)C1CCN(C(=O)c2cc3sccc3n2Cc2ccc(Cl)cc2)CC1`: the inhibition result is “inactive”.
`Nc1nc(SCC(=O)N2CCCC2)[nH]c(=O)c1NC(=O)c1cccs1`: the inhibition result was “inactive”.
In the case of `Clc1ccc(OCc2nc(-c3ccc(Br)o3)no2)cc1`, the inhibition result is “inactive”.
